Data: PubChem BioAssay (NCI)
This is part of a sample that, as a whole, favours compounds with a hit. Of some 79,000 tested, about 15% had one in any assay. Values without a mark were called inactive. The source made the active and inactive calls. No stated cut-off is given here; in the data, active means growth inhibition above about 70%; inactive means the rest.

Legend:
[1] = NCI Yeast Anticancer Drug Screen. Data for the rad50 strain (AID 155);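 further: 0% = growth of vehicle-only cultures of the same strain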; conditions: S. cerevisiae rad50 strain growth inhibition, active compounds read high
In short: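 Yeast carrying a defined DNA repair defect were exposed to test compounds, and growth was compared with vehicle-treated controls to give percent inhibition.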

[2] = NCI Yeast Anticancer Drug Screen. Data for the mec2-1 strain (AID 157); conditions: S. cerevisiae mec2-1 strain, active compounds read high
In short: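 Yeast mec2-1 mutant treated with compound. Readout: growth inhibition vs vehicle controls.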

[3] = NCI Yeast Anticancer Drug Screen. Data for the sgs1 mgt1 strain (AID 161);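 further: 0% = growth of cultures given vehicle only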; conditions: S. cerevisiae sgs1 mgt1 strain, active compounds read high
In short: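 Mutant yeast exposed to compound; growth scored against vehicle-only wells.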

[4] = NCI Yeast Anticancer Drug Screen. Data for the cln2 rad14 strain (AID 165);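 further: 0% = growth equal to vehicle treated cultures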; conditions: S. cerevisiae cln2 rad14 strain, active compounds read high
In short: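 cln2 rad14 yeast strain; compound exposure; growth inhibition read vs vehicle controls.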

[5] = NCI Yeast Anticancer Drug Screen. Data for the bub3 strain (AID 167); conditions: S. cerevisiae bub3 mutant strain, active compounds read high
In short: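 Compounds were applied to a genetically altered yeast strain carrying a cell-cycle control defect. Growth inhibition was scored against vehicle-treated controls.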

[6] = NCI Yeast Anticancer Drug Screen. Data for the mlh1 rad18 strain (AID 175); conditions: S. cerevisiae mlh1 rad18 strain growth inhibition, active compounds read high
In short: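 Yeast w/ defined DNA-repair lesions; compound exposure; growth vs vehicle controls → % inhibition.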

[7] = at 5.0 µM (retest, dose inferred, filed as 0.5)
[8] = at 50.0 µM (retest, dose inferred, filed as 5.0)

SMILES	growth inhibition [1, 7]	growth inhibition [1, 8]	growth inhibition ([1]; at 50.0 µM)	growth inhibition [2, 7]	growth inhibition [2, 8]	growth inhibition ([2]; at 50.0 µM)	growth inhibition [3, 7]	growth inhibition [3, 8]	growth inhibition ([3]; at 50.0 µM)	growth inhibition [4, 7]	growth inhibition [4, 8]	growth inhibition ([4]; at 50.0 µM)	growth inhibition [5, 7]	growth inhibition [5, 8]	growth inhibition ([5]; at 50.0 µM)	growth inhibition [6, 7]	growth inhibition [6, 8]	growth inhibition ([6]; at 50.0 µM)
Sc1ccccc1.[Ag]	27%	97% (active)	98.5% (active)	58%	99% (active)	98.8% (active)	49%	98% (active)	99% (active)	20%	97% (active)	98.1% (active)	56%	97% (active)	97.9% (active)	49%	97% (active)	98.3% (active)
CCCC(C)(COC(N)=O)COC(=O)NC1CC1 (configuration not stated)	-8%	0%	21.9%	-12%	0%	0.05%	-8%	0%	36.3%	-2%	-6%	37.1%	0%	-5%	-4.4%	14%	7%	-2%
O=C1C(Cl)=C(Cl)C(=O)c2ccccc21	99% (active)	96% (active)	97.8% (active)	55%	98% (active)	97% (active)	99% (active)	97% (active)	98.2% (active)	99% (active)	95% (active)	96.6% (active)	98% (active)	96% (active)	97.5% (active)	99% (active)	96% (active)	98% (active)
Nc1nc(N)c(-c2ccc(Cl)c(Cl)c2)c(COc2cccc(CNS(=O)(=O)c3cccc(S(=O)(=O)F)c3)c2)n1	-6%	92% (active)	89.5% (active)	-4%	70% (active)	92.4% (active)	-1%	85% (active)	66.2%	-15%	60%	77.2% (active)	-4%	62%	88.8% (active)	-3%	83% (active)	96.3% (active)
Nc1nc(N)c(-c2ccc(Cl)c(Cl)c2)c(CCc2ccc(CNC(=O)c3cccc(S(=O)(=O)F)c3)cc2)n1	-3%	96% (active)	62.7%	-1%	99% (active)	59.2%	7%	99% (active)	45.9%	-10%	97% (active)	54.6%	-9%	98% (active)	47.4%	30%	98% (active)	54%
S=P(Nc1ccc(Cl)cc1)(Nc1ccc(Cl)cc1)c1ccccc1	45%	90% (active)	97.8% (active)	20%	33%	99.2% (active)	18%	65%	97.1% (active)	37%	89% (active)	95.6% (active)	38%	86% (active)	99.1% (active)	53%	95% (active)	99% (active)
Clc1ccc2c(c1)C(c1ccccc1Cl)=NCC(SCCN1CCOCC1)=N2	56%	94% (active)	96.8% (active)	29%	92% (active)	93.6% (active)	63%	98% (active)	89.7% (active)	45%	81% (active)	82% (active)	48%	93% (active)	95.6% (active)	52%	95% (active)	91.5% (active)
C[CH2][Sn]1([CH2]C)[O]C2C(OC)OC3COC(c4ccccc4)OC3C2[O]1 (configuration not stated)	77% (active)	80% (active)	18.4%	42%	70% (active)	61.2%	67%	77% (active)	-9.95%	68%	40%	-21.4%	69%	40%	71.8% (active)	53%	54%	-16.1%
CN1C(=O)C23CC4=CC=CC(O)C4N2C(=O)C1(CO)SS3 (configuration not stated)	99% (active)	99% (active)	92.8% (active)	99% (active)	100% (active)	95% (active)	99% (active)	100% (active)	93.2% (active)	99% (active)	99% (active)	92.5% (active)	99% (active)	99% (active)	93.5% (active)	99% (active)	99% (active)	93.5% (active)
COC(=O)c1ccc([As]=O)cc1N (configuration not stated)	2%	6%	98.7% (active)	1%	4%	99.5% (active)	-1%	4%	99.3% (active)	-2%	-6%	98.5% (active)	3%	2%	98.8% (active)	2%	7%	99% (active)
C[PH+](C)C.C[PH+](C)C.[Au]	36%	70% (active)	85.7% (active)	30%	89% (active)	91.8% (active)	59%	82% (active)	91% (active)	18%	32%	88% (active)	27%	57%	89.5% (active)	68%	91% (active)	89% (active)
CCOP(=O)(N=Nc1cccnc1)OCC	-2%	-17%	14%	2%	-10%	6.35%	-1%	-11%	5.05%	1%	-17%	59.8%	1%	-3%	20.1%	2%	-17%	39.1%
CC1(CO)C(O)CCC2(C)C1CCC1CC3CC12CCC3(O)CO (configuration not stated)	4%	87% (active)	-3.35%	65%	99% (active)	-18.8%	1%	80% (active)	19.1%	-13%	68%	-0.7%	-27%	77% (active)	-10%	14%	91% (active)	3.7%
CC[C@@]1(O)C(=O)OCc2c1cc1n(c2=O)Cc2cc3c(OC)cccc3nc2-1	96% (active)	92% (active)	83.6% (active)	96% (active)	92% (active)	89.4% (active)	71% (active)	88% (active)	82.4% (active)	55%	74% (active)	64%	48%	78% (active)	70.8% (active)	86% (active)	83% (active)	78.8% (active)
Oc1c(O)c(Br)c(Br)c(Br)c1Br	97% (active)	98% (active)	91.2% (active)	99% (active)	99% (active)	93.5% (active)	99% (active)	99% (active)	93.5% (active)	98% (active)	99% (active)	93% (active)	98% (active)	98% (active)	91.8% (active)	98% (active)	99% (active)	91.8% (active)
N#CCC[CH2][Sn]([Br])([Br])[c]1ccccc1	3%	72% (active)	43.9%	23%	22%	80.1% (active)	49%	49%	6%	2%	11%	34.5%	-6%	18%	89.4% (active)	8%	58%	36.5%
CC[CH2][Pb]([CH2]CC)([CH2]CC)[NH]S(=O)(=O)c1ccc(C)cc1	99% (active)	99% (active)	99.5% (active)	99% (active)	100% (active)	99.7% (active)	99% (active)	99% (active)	99.6% (active)	98% (active)	99% (active)	97.9% (active)	100% (active)	100% (active)	99.5% (active)	99% (active)	100% (active)	99.5% (active)
C[SH+]c1ccccc1N=Cc1ccccn1.C[SH+]c1ccccc1N=Cc1ccccn1.[Ni+2].[O-][Cl+3]([O-])([O-])[O-]	-3%	11%	99% (active)	-5%	5%	97.2% (active)	-1%	12%	99.5% (active)	3%	7%	58.2%	-4%	2%	98.8% (active)	1%	16%	98% (active)
O=[N+]([O-])c1cc(-c2ccccc2)ccc1O	-3%	10%	98% (active)	5%	12%	98.7% (active)	-1%	7%	97.4% (active)	-3%	2%	98% (active)	0%	-2%	96.2% (active)	-1%	7%	98.8% (active)
[Cl][Pt][Cl].c1ccc([AsH](CC[AsH](c2ccccc2)c2ccccc2)c2ccccc2)cc1	99% (active)	99% (active)	98.8% (active)	99% (active)	99% (active)	99.4% (active)	99% (active)	99% (active)	98.8% (active)	98% (active)	98% (active)	98.6% (active)	99% (active)	99% (active)	99.2% (active)	99% (active)	99% (active)	99.2% (active)
C[N+](C)(C)CC1CCCC(C[N+](C)(C)C)C1O (configuration not stated)	2%	65%	92.3% (active)	-3%	46%	43.4%	0%	81% (active)	76% (active)	-5%	39%	6.5%	-4%	70% (active)	67.7%	0%	80% (active)	95.2% (active)
C[C@@H]1C[C@H]2CC[C@H](O2)[C@H](C)C(=O)O[C@@H](C)C[C@@H]2CC[C@@H](O2)[C@@H](C)C(=O)O[C@H](C)C[C@H]2CC[C@H](O2)[C@H](C)C(=O)O[C@@H](C)C[C@@H]2CC[C@@H](O2)[C@@H](C)C(=O)O1	64%	94% (active)	84.3% (active)	78% (active)	97% (active)	88% (active)	88% (active)	95% (active)	87.8% (active)	55%	83% (active)	81.6% (active)	62%	89% (active)	84.3% (active)	76% (active)	96% (active)	82.3% (active)
O=c1oc2ccccc2c(O)c1C(C/C(CCN1CCCC1)=N/O)c1ccccc1 (configuration not stated)	28%	28%	79.8% (active)	22%	22%	81.7% (active)	16%	16%	76.8% (active)	-3%	-3%	64.2%	9%	9%	72.4% (active)	10%	10%	79.2% (active)
CCN(CC)CC(=O)c1cc2ccccc2c2ccccc12	36%	97% (active)	99.3% (active)	14%	93% (active)	92.2% (active)	47%	97% (active)	99.4% (active)	2%	82% (active)	31.1%	11%	98% (active)	99.1% (active)	36%	98% (active)	99% (active)
